Screen size: about 2,000 compounds; fewer than 10 were called active.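 The calls were made as follows: active = compounds that quench the bead-bound fluorescent RNA probe, cutting fluorescence to under half of the solvent control; inactive = the rest.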 A selection follows.

In PubChem BioAssay AID504580 (NMMLSC, 2011) one finds fluorescence response (% of DMSO) data, which are given here for 78 molecules.

The test can be described thus: bead-bound FAM aptamer signal quenchers – biochemical, single point, cherry pick 1, flow cytometry, artefact control for GRK2 RNA aptamer inhibitor project, confirmation (AID 504580).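 Also: counterscreen run without GRK2 so only probe quenching by compound is measured.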 As to conditions: Carboxyfluorescein RNA aptamer on beads, flow cytometry quenching; at 10 µM; hits give low values. A general note: A flow cytometer gives signals particle by particle.
For `COC(=O)N/N=C/c1ccc(/C=N/NC(=O)OC)cc1`, the fluorescence response (% of DMSO) is 100% (inactive). On to `O=C(CCS(=O)(=O)c1ccc(Br)cc1)NCCc1ccc(Cl)cc1`, for which the fluorescence response (% of DMSO) was 102% (inactive).

For `O=C(Oc1ccc(Br)cc1)c1cccnc1`, the fluorescence response (% of DMSO) is 96.7% (inactive). As for `Cn1c(=O)[nH]c(=O)c2c1nc(N1CCN(C(c3ccccc3)c3ccccc3)CC1)n2CCO`, the fluorescence response (% of DMSO) is 98.3% (inactive).

`CC(NC(=O)C1CCCN(S(=O)(=O)c2ccc(-n3cnnn3)cc2)C1)c1ccc(F)cc1` (stereo not drawn): the fluorescence response (% of DMSO) was 105% (inactive). The same measure for `CCOCCCNC(=O)C(NC(=O)CNC(=O)c1ccccc1)c1ccc(OC)cc1` (stereo not drawn): 96% (inactive); for `Cc1ccc(-c2nn(-c3ccccc3)cc2/C=C2\SC(=S)N(CCCCCC(=O)O)C2=O)o1`: 136% (inactive). To `CCCc1nc2ccccc2c(=O)n1NC(=O)c1c(O)c2ccccc2[nH]c1=O` belongs 101% (inactive); to `C=C(C)C(=O)Nc1cccc(C2=NOC3(C2)C[C@H](C(N)=O)N(C(=O)C(c2ccccc2)c2ccccc2)C3)c1` (stereo partly drawn), 102% (inactive); to `O=C(c1cc2cc(F)ccc2[nH]1)N1CCN(c2ccc(F)cc2)CC1`, 97.9% (inactive). To `CC(=O)N1CC[n+]2c(-c3ccc([N+](=O)[O-])cc3)csc21` belongs 103% (inactive); to `O=C(NNc1ncnc2c1cnn2-c1ccccc1)c1ccco1`, 97.9% (inactive); to `CN(CC(=O)Nc1ccc(N2CCOCC2)cc1)CC(=O)Nc1ccccc1[N+](=O)[O-]`, 101% (inactive). Turning to `CC(=O)c1ccc(OCC(O)CN2CCN(S(=O)(=O)c3cccc(Br)c3)CC2)cc1` (stereo not drawn), the fluorescence response (% of DMSO) was 142% (inactive).

In the case of `Cc1csc(=O)n1CC(=O)OCC(=O)N(CC(C)C)c1c(N)n(Cc2ccccc2)c(=O)[nH]c1=O`, the fluorescence response (% of DMSO) is 99.2% (inactive). To `NC(=O)C1CCN(C(=O)c2ccc3c(=O)n(Cc4cccc(Br)c4)c(=S)[nH]c3c2)CC1` belongs 98.1% (inactive); to `C/C(=N\Nc1nc2ccccc2[nH]1)c1cccs1`, 92.8% (inactive); to `C/C(=N\OCC(=O)O)c1ccc(Cl)cc1`, 101% (inactive). Consider `Cn1c(=O)c2c(nc(N3CCOCC3)n2CCNC2=NCCC2)n(C)c1=O`, for which the fluorescence response (% of DMSO) was 99.8% (inactive). To `Cc1cc(/C=C2\SC(=O)N(C)C2=O)c(C)n1-c1cccc(C(=O)O)c1` belongs 96.6% (inactive).

Regarding `COCCn1c(C)cc(C(=O)CN2c3cccc4cccc(c34)S2(=O)=O)c1C`, the fluorescence response (% of DMSO) was 98% (inactive). The same measure for `O=C(NC(=O)c1cc(OCC(F)(F)F)ccc1OCC(F)(F)F)Nc1ccccc1`: 103% (inactive); for `Cc1ccc(C(CNC(=O)Nc2cccc(C)c2)N2CCN(C)CC2)cc1` (stereo not drawn): 98% (inactive); for `CSc1nc2ccccc2c(=O)n1Cc1ccc(F)cc1`: 100% (inactive). On to `OC(CN=c1sc2ccccc2n1CC(O)COc1ccccc1)COc1ccccc1` (stereo not drawn), for which the fluorescence response (% of DMSO) is 95.8% (inactive). To `COc1ccc(N2CCN(C(CNS(=O)(=O)c3ccc(C)cc3)c3ccccc3)CC2)cc1` (stereo not drawn) belongs 98.2% (inactive); to `O=C(Nc1ccc(-c2nnc(-c3ccccc3)o2)cc1)c1ccc(Br)o1`, 98.8% (inactive); to `CN/C(=C\[N+](=O)[O-])NCCSCc1csc(CN(C)C)n1`, 99.2% (inactive). The same measure for `COc1ccc(C(=O)NCCNc2ccc([N+](=O)[O-])cn2)cc1`: 99.4% (inactive); for `CCN1/C(=C\c2ccc3ccccc3[n+]2CC)Sc2cc(C)ccc21`: 173% (inactive); for `Cc1cc(C(=O)NC2CCN(Cc3ccccc3)CC2)n[nH]1`: 96.6% (inactive). The same measure for `CCN1C(=O)[C@H]2[C@@H](c3ccc(-c4ccc(OC)cc4)cc3)N[C@@](Cc3ccccc3)(C(=O)OC)[C@H]2C1=O`: 96.4% (inactive); for `O=C(COC(=O)c1ccc(F)cc1F)Nc1ncccn1`: 95.8% (inactive). Consider `Cc1nn(Cc2ccc(F)cc2)c(C)c1NC(=O)c1noc2c1CCc1ccccc1-2`, for which the fluorescence response (% of DMSO) is 97% (inactive). To `COc1ccccc1NC(=O)CSc1nc2sc3c(c2c(=O)n1-c1ccccc1)CCN(C)C3` belongs 94.8% (inactive); to `CCOc1ccccc1C(=O)NCc1ccco1`, 96% (inactive); to `Cc1cc2cc(CNC(=O)c3cccs3)ccc2[nH]1`, 86.2% (inactive).

Consider `O=C(Nc1nnc(-c2ccccc2)o1)c1cccc(S(=O)(=O)N2CCOCC2)c1`, for which the fluorescence response (% of DMSO) was 101% (inactive). To `CNS(=O)(=O)c1cccc(C(=O)NCC2CCCCC2)c1` belongs 101% (inactive). The same measure for `COCCCNC(=O)CNC(=O)c1nn(-c2ccc(OC)cc2)c(=O)c2ccccc12`: 96.3% (inactive); for `O=C(c1ccc(Cl)cc1)c1ccc(OCC(O)CN2CCCCC2)cc1` (stereo not drawn): 101% (inactive). The same measure for `O=C(NCC12CC3CC(C1)CC(CNC(=O)N1CCCC1)(C3)C2)N1CCCC1`: 98.2% (inactive); for `CCOC(=O)C(C)n1cnc2scc(-c3ccc(C)c(C)c3)c2c1=O` (stereo not drawn): 95.4% (inactive).

As for `COC(=O)c1ccc(C)c(NC(=O)C2CC(=O)N(C3CCCC(C)C3C)C2)c1` (stereo not drawn), the fluorescence response (% of DMSO) is 94.9% (inactive).

Take `CCOC(=O)c1sc2nc(CSc3ccccc3)[nH]c(=O)c2c1C`: the fluorescence response (% of DMSO) was 106% (inactive).

Consider `COc1ccc(Nc2nc(-c3cccnc3)nc3ccccc23)cn1`, for which the fluorescence response (% of DMSO) was 101% (inactive). The same measure for `CCOC(=O)C1CCCN(Cc2nc(N)nc(Nc3ccc(C)cc3)n2)C1` (stereo not drawn): 80% (inactive); for `CCC(=C/c1sc2ccc3ccccc3c2[n+]1C)/C=C1\Sc2ccc3ccccc3c2N1C`: 10.7% (active); for `O=C(O)c1ccc2c(c1)C(=O)N(c1ccc(/C=C/C(=O)c3ccccc3)cc1)C2=O`: 99.8% (inactive). Consider `COc1cc(C(=O)NCc2ccc3c(c2)cc(C)n3C)cc(OC)c1OC`, for which the fluorescence response (% of DMSO) was 96.5% (inactive).

As for `Cc1ccccc1-c1nnn(CC(=O)c2ccc(S(=O)(=O)N3CCCC3)cc2)n1`, the fluorescence response (% of DMSO) was 96.4% (inactive). To `CC(C)Cn1c(CN(Cc2ccccc2)Cc2ccccc2)nc2c1c(=O)n(C)c(=O)n2C` belongs 98% (inactive); to `Cc1ccc(S(=O)(=O)CCC(=O)Nc2nnc(CC(C)C)s2)cc1`, 99.8% (inactive). For the molecule `O=C(c1cnn(-c2ccc(Cl)cc2)c1)c1ccccc1O`, the fluorescence response (% of DMSO) was 101% (inactive). To `O=c1[nH]c(SCc2ccccc2)nnc1-c1ccccc1` belongs 98.2% (inactive). To `COc1cccc(CN(C)CC(=O)Nc2sc3c(c2C#N)CCC3)c1` belongs 99.9% (inactive); to `Nc1ccc2nc3c(=O)[nH]c(=S)[nH]c3nc2c1`, 83.9% (inactive); to `COc1cc(C(=O)OCC(=O)N(CC(C)C)C2CCS(=O)(=O)C2)ccc1OCC(C)C` (stereo not drawn), 91.4% (inactive). To `O=C1C2N=NN(CC(=O)N3N=C(c4cccc5ccccc45)CC3c3ccccc3)C2C(=O)N1c1ccccc1` (stereo not drawn) belongs 91.2% (inactive).

Turning to `COc1ccc(NC(=O)CN(C)C(=O)c2cc(-c3ccc(C)o3)nc3ccccc23)cc1`, the fluorescence response (% of DMSO) is 100% (inactive). The same measure for `Cc1ccccc1CN1CCN(CC(=O)NCc2ccccn2)C1=O`: 101% (inactive); for `Cc1nc(Nc2ccccc2F)c2nnn(Cc3ccccc3Cl)c2n1`: 99.8% (inactive). The same measure for `CCN1/C(=C/c2ccc3ccc(C)cc3[n+]2CC)Sc2ccccc21`: 142% (inactive); for `O=C(NCc1ccccc1Cl)c1ccc2c(=O)n(CC3CCCO3)c(=S)[nH]c2c1` (stereo not drawn): 95.6% (inactive); for `Cc1nc(C(=O)NCc2ccccc2)sc1C1(C)CC(c2cccnc2)=NO1` (stereo not drawn): 97.1% (inactive). As for `O=C(COc1ccccc1)NCCc1nc2ccccc2[nH]1`, the fluorescence response (% of DMSO) is 99.7% (inactive). Regarding `O=C(CCNC(=O)c1ccccc1)NN=Cc1ccc(Br)o1`, the fluorescence response (% of DMSO) is 96.6% (inactive). With `COc1ccc(Cl)cc1NC(=O)CCS(=O)(=O)c1cc2c(cc1C)NC(=O)CO2`, the fluorescence response (% of DMSO) was 99.6% (inactive).

Consider `O=C(NCc1ccccc1)c1cccc(NC(=O)C2CCCCC2)c1`, for which the fluorescence response (% of DMSO) is 98% (inactive). To `COc1ccc(Nc2cc(Sc3ccc(OC)cc3)ncn2)cc1` belongs 101% (inactive); to `COc1ccc(-n2nc(C(=O)NCC(=O)N3CCCCCC3)c3ccccc3c2=O)cc1Cl`, 105% (inactive). The same measure for `Cc1ccc(N2C(=O)C3N=NN(CC(=O)N4N=C(c5cccc6ccccc56)CC4c4ccccc4)C3C2=O)cc1` (stereo not drawn): 101% (inactive); for `O=S(=O)(Nc1ccc(-c2ccc(N3CCOCC3)nn2)cc1)c1cc(Cl)ccc1Cl`: 108% (inactive); for `Cc1cccc(NC(=O)C2CCCN(C(=O)NCc3ccccc3)C2)c1C` (stereo not drawn): 102% (inactive).

As to `CCCCn1nc(C(=O)OCC(=O)Nc2sccc2C(N)=O)c2ccccc2c1=O`, the fluorescence response (% of DMSO) is 99.8% (inactive). To `CC(C)CN(C(=O)c1cccc(S(=O)(=O)N2CCCCC2)c1)C1CCS(=O)(=O)C1` (stereo not drawn) belongs 102% (inactive); to `CN(Cc1ccccc1)C(=O)c1cccc(C(=O)N(C)Cc2ccccc2)c1`, 101% (inactive). To `CSc1ccc(/C=C2\NC(=O)NC2=O)cc1` belongs 95.8% (inactive).
